The record followed here is PubChem BioAssay (NCI).

Compounds without any hit were thinned out: in the full panel of roughly 83,000, 20% have a hit.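 Negative percent growth values reflect cell death: -40 means 40% of the cells present at the start died, and -100 means all died.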 Unmarked numbers belong to inactive results. Active and inactive are the calls of the source. Rule for the calls: active = growth percent below 10; inactive = the rest.

The test system of the assay is MDA-MB-468 breast. The experiment in a line: NCI-60 one-dose screen, 48 h (100 = growth as untreated, 0 = no growth, -100 = all killed). The following applies: 10 µM unless noted.
In the case of `C[C@@H](Oc1cc(-c2cnn(C3CC4(CCNCC4)C3)c2)cnc1N)c1c(F)ccc(Cl)c1Cl`, the growth was -53.3% (active). Then `CNC(=O)c1cc(Oc2ccc3c(c2)sc2nc(-c4cc(C(F)(F)F)cc(C(F)(F)F)c4)cn23)ccn1`, with 4.64% (active); and `COc1cc(/C=N/Nc2nc(-c3ccc(F)cc3)c(C#N)c(N3CCOCC3)n2)ccc1O`, with 87.4%; and `O=[N+]([O-])c1cc(S(=O)(=O)Nc2ccccc2)ccc1Cl`, with -33.4% (active).

For `CCCCCCCCCCCCCCCCCC(=O)Nc1ccc(O)cc1`, the growth was 103%. Consider `CCNCCNc1cc(-c2cccc(C(F)(F)F)c2)c(C#N)c2nc3ccccc3n12`, for which the growth was -84.3% (active). Then `COc1ccc2nc3cc([N+](=O)[O-])ccc3c(NNc3ccccc3)c2c1`, with 58.3%. Then `COc1ccc(CCN2C(=O)CSC2=S)cc1OC`, with -2.77% (active). Then `CCCCCCNC(=O)Oc1ccc(/C(=C(\C)c2ccccc2)c2ccc(OCCN(CC)CC)cc2)cc1`, with 74.9%; and `COc1ccc(C(=O)c2cc3c(N)c(C(=O)Nc4ccccc4)sc3nc2C)cc1`, with 3.89% (active); and `NC(=O)NS(=O)(=O)c1ccc(N2N=C(C(F)(F)F)CC2c2cc(C(F)(F)F)cc(C(F)(F)F)c2)cc1` (stereo not given), with 70.1%. For the compound `c1nc(N2CCOCC2)c2[nH]ccc2n1`, the growth is 108%.

As for `CNC(=S)NC(C)(C)C`, the growth was 111%.

Turning to `CC1CCCN(CCCCCOc2ccc3oc4ccccc4c(=O)c3c2)C1` (stereo not given), the growth is 52.2%. Then `Nc1cc2ccncc2c2ccccc12`, with 71.7%.
